Among the data in PubChem BioAssay AID1259240 (Keith Lab, Institute of Cancer Science, University of …, 2017) are fold change values, retold here.

Values without a mark were called inactive. Calls of active or inactive are those of the source. No stated cut-off is given here; in the data, active means fold change mostly below about -2 (no sharp cut-off); inactive means mostly above about -1.8.

The assay in a line: TERT promoter activity modulators, primary screen, cell-based, luciferase reporter, human (AID 1259240). The following applies: A2780 TERT promoter luciferase reporter, 16 h; at 20 µM, fold versus average of vehicle-only wells. A general note: A reporter such as luciferase makes a cellular process visible.
With `Cc1nc2cc(-c3ccccc3)nn2c(C)c1CCC(=O)O`, the fold change is -6.77 (active).

Regarding `CCOC(=O)c1sc2nccc3c2c1N=CN3c1ccccc1`, the fold change is -1.96. Turning to `Cc1cc(C)n(-c2nc3ccccc3n3nnnc23)n1`, the fold change was 1.46. With `CCOc1ccc(Oc2nc(NC(C)(C)C)nc(N3CCOCC3)n2)nn1` the figure was 1.49; with `CC(C)C(NS(=O)(=O)c1ccc2c(c1)oc(=O)n2C)C(=O)N1CCN(c2ccccc2F)CC1` (stereo unspecified), 1.1.

As for `CCOc1ccc(S(=O)(=O)n2c(C)nc3ccccc32)cc1`, the fold change is -1.6. With `O=C(CSc1nnc2c(n1)[nH]c1ccccc12)c1ccc(Br)cc1` the figure was 1.22.

`COc1ccc2cc(S(=O)(=O)c3ccc(Cl)cc3)c(=O)oc2c1`: the fold change was -2.33 (active).

On to `Cc1nc2cc(-c3ccccc3)nn2c(C)c1CCC(=O)NC(C)c1ccc2c(c1)OCCO2` (stereo unspecified), for which the fold change is -3.95 (active). With `CC(C)CNC(=O)CCN1C(=O)c2ccccc2S1(=O)=O` the figure was -2.25 (active); with `CCN1C(=O)C(O)(CC(=O)c2ccc3c(c2)OCCO3)c2ccccc21` (stereo unspecified), -1.17; with `Clc1ccc(Nc2c(-c3c[nH]c4ccccc34)nc3cnccn23)cc1`, -1.4. Consider `Cc1cccc(C(=O)N2N=C(c3ccc(NS(C)(=O)=O)cc3)CC2c2ccco2)c1` (stereo unspecified), for which the fold change is 1.31.

As to `C=CCn1c(NCCN(CC)CC)nc2c1c(=O)[nH]c(=O)n2C`, the fold change was 1.22. The result for `CCOC(=O)N1CCN(c2c(NC3CCCC(C)C3C)c(=O)c2=O)CC1` (stereo unspecified) reads 1.1. With `CCOC(=O)N1CCN(c2c(NCC3CCCO3)c(=O)c2=O)CC1` (stereo unspecified) the figure was 1.16.
